# Screening data as filed in PubChem.
# N370S GC: inhibitors or activators of N370S glucocerebrosidase for Gaucher disease | 330,000 compounds, 0.092% hits | Potency, µM (doses to about 59.4 µM), inactives show at the top dose activity change, negative = inhibition, actives largely listed as inhibitors | N370S GC spleen homogenate, 4MU-glucoside fluorescence;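 note: 0% = full enzyme activity and -100% = no enzyme basal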
# aGlu spleen mod: inhibitors or activators of human alpha-glucosidase in spleen homogenate; AID 2112; 240,000 compounds, 0.006% hits; Potency, µM (top dose mostly 79.9 µM), for inactives: top-dose activity change, negative = inhibition, most hits filed as inhibitors; human spleen homogenate, 4-MU-alpha-glucoside fluorescence;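 note: 0% = enzyme with vehicle and -100% = no enzyme basal signal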
#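 Enzyme source: human spleen homogenate, 1 ug/well. Buffer 50 mM citric acid/K phosphate pH 5.0, 0.01% Tween-20. 4-MU-alpha-glucoside 1 mM; 37 C x 40 min; NaOH/glycine stop; fluorescence.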
# GAA glycogen mod: alters human alpha-glucosidase cleavage of glycogen. Potency, µM (series often up to 76.4 µM), for inactives: top-dose activity change, negative = inhibition, hits mostly inhibitors. 300,000 compounds, 0.38% hits. recombinant GAA, glycogen substrate, Amplex Red glucose oxidase fluorescence. P10253;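 note: 0% = full enzyme reaction and -100% = no-enzyme basal signal; the screen sought inhibitors and activators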
#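 Recombinant enzyme (4 nM final) with compounds titrated up to 77 uM and bovine liver glycogen (30 ug) in citrate pH 5.0, 0.01% Tween-20, 37 C 40 min. Released glucose detected by Amplex Red/glucose oxidase (Ex 573/Em 610); AC50 from Hill fits.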
# GAA inhib: blocks human lysosomal alpha-glucosidase; P10253; purified human GAA, 4-MU-alpha-glucoside fluorescence; Potency, µM (highest dose often 76.9 µM), for inactives: at the highest dose activity change, negative = inhibition, actives largely listed as inhibitors; 200,000 compounds, 0.005% hits;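 note: plate controls were uninhibited enzyme wells for no effect and no-enzyme background for full effect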
#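 Human alpha-glucosidase, 4 nM, pre-mixed with test compounds before 400 uM 4-methylumbelliferyl substrate; 20 min room temperature at pH 5.0. Fluorescence read after pH 10 stop; AC50 values from Hill-equation fits.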
# Lamin A splicing: modulators of lamin A splicing. HeLa LMNA splicing GFP/RFP minigene ratio, 48 h. Potency, µM (titrated, usually from 46.1 µM), for the others: at the highest dose ratio change, negative = inhibition, actives largely listed as inhibitors. 200,000 compounds, 0.01% hits; active = well fitted inhibition curve with a large enough effect in the signal ratio, with a control signal flat, not every such curve was filed as active; inconclusive = small, poorly fitted or top-dose-only effect, or effect the other way, or a change in a side signal; the % refers to the signal ratio
#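 Read-out is the ratio of GFP to DsRed2 object intensity, acquired by 488 nm laser-scanning cytometry on HeLa lamin A-EGFP minigene reporter cells. Compound incubation 48 hrs at 37 °C in Opti-MEM with 2% FBS; DMSO 0.5% final.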
# Numbers without * were called inactive; ? = inconclusive; . = no result shown; [ ] = dose if it differs, or a comment. A selection: hits, their analogues and other compounds. The true share with any hit is near 0.42%. Unless noted, calls come from the whole dose curve; as a rule, active = well fitted curve in the direction sought with a large enough effect; inconclusive = small, poorly fitted or top-dose-only effect, or another doubt; inactive = no such curve, though single readings can be large; an effect the other way counts as inactive or inconclusive. Unless noted, % is set by controls: 0 for no effect and ±100 for the full control effect; potency is the fitted concentration of half-maximal effect.
SMILES,N370S GC,aGlu spleen mod,GAA glycogen mod,GAA inhib,Lamin A splicing
Cc1cc(N/N=C/c2ccc(O)cc2O)nc(N2CCOCC2)n1,-10.8%,-2.2%,15.7µM*,-14.2%,.
Cc1ccc(NNC(=O)c2cc(C(C)(C)C)nn2Cc2ccccc2)cc1,7.9%,3.1%,11.2µM*,-5.9%[15.4 µM],.
Oc1ccc(C2Nc3cccc4cccc(c34)N2)c(O)c1,-3.9%,-5.0%,19.8µM*,2.7%,-7.0%
CCC1CN(S(=O)(=O)c2ccc3c(c2)NC(=O)CC(=O)N3)c2cc(Cl)ccc2O1 (centres undefined),1.58µM*,.,-9.1%[76.3 µM],.,?
Oc1ccc(Nc2nc(-c3ccc(O)cc3)cs2)cc1,15.8µM*,0.1%,24.9µM*,-2.0%,?
COc1ccc(CNc2nc(-c3ccoc3)nc3ccccc23)c(OC)c1,14.1µM*,-1.0%,.,.,?
CCCCNc1nc(C)nc2c1nc(-c1ccccc1)n2CC1CCN(C)CC1,-8.0%,-10.2%,.,.,.
O=C(Nc1cccs1)NC1CCCC1,5.2%,4.8%,-31.3%,-3.1%,-1.9%
COc1ccccc1-n1cnc2cc(NCc3ccccc3O)ccc21,-2.3%,-1.4%,-25.6%,.,.
CCn1cnc2cc(NCc3cccc(OC)c3O)ccc21,17.4%,-4.5%,15.7µM*,1.1%,-9.0%
Cc1ccc(NC(=O)C(CC(C)C)N2Cc3ccccc3C2=O)cc1F (centres undefined),.,.,-11.5%[76.3 µM],.,10.0%[46 µM]
O=[N+]([O-])c1ccccc1N/N=C/c1c[nH]c2ccccc12,1.9%,0.7%,?,-0.7%,4.0%
Oc1cc2c(cc1O)C(c1ccccc1)CNCC2 (centres undefined),-0.7%,2.7%,.,.,-28.5%
CC(=O)Cc1cc(O)c2ccccc2c1OC(=O)c1ccccc1,-28.1%,-8.4%,8.91µM*,?,?
CC(=O)N1CCN(c2ccc(NC(=O)C(c3ccccc3)c3ccccc3)cc2)CC1,12.6µM*,.,-2.5%[76.3 µM],.,.
CN(C)CC1CCn2c(c(C3=C(c4cn(C)c5ccccc45)C(=O)NC3=O)c3ccccc32)C1 (centres undefined),-14.6%,1.6%,.,.,.
COC(=O)C1=C(C(=O)OC)[C@@H]2N(C)c3ccc(OC)cc3[C@@]23C[C@@H](C(=O)OC)N(S(=O)(=O)c2ccc(C)cc2)C3=N1,-3.8%[12.8 µM],-0.4%[17.4 µM],.,.,1.1%[9.22 µM]
Cc1cc(Nc2ccc(F)cc2)n2c(nc3ccccc32)c1C#N,.,.,-26.7%[76.3 µM],.,.
Clc1cccc(Cl)c1/C=N\Nc1nccs1,22.2%,-5.1%,28.2µM*,-4.3%,11.5%
Cc1cc(C)cc(Nc2nc3c([nH]2)c(=O)n(C)c(=O)n3C)c1,-18.3%,7.7%,?,-6.6%[15.4 µM],-16.8%[46 µM]
S=C(Nc1ccc(Nc2ccccc2)cc1)N1CCN(c2ncccn2)CC1,-7.7%,-6.9%,8.91µM*,1.8%,.
COc1cc2c(C=O)c3c4c(cc(OC)c(OC)c4c2cc1OC)CCN3C,-5.0%,-10.4%,.,.,.
O=S(=O)(c1ccc(Cl)cc1)N1CCN(c2nc(-c3cccs3)nc3ccccc23)CC1,0.447µM*,5.5%,-7.4%,?,0.9%
Cc1ccc(F)c(C2C3C=CCC(c4ccccc4)C3C(=O)N2Cc2ccccc2)c1 (centres undefined),0.7%,5.3%,.,.,.
COc1ccc2[nH]cc(CCNc3nc(-c4ccoc4)nc4ccccc34)c2c1,15.8µM*,-12.4%,.,.,?
SMILES,N370S GC,aGlu spleen mod,GAA glycogen mod,GAA inhib,Lamin A splicing
Nc1ccccc1Nc1cccc(C(F)(F)F)c1,-1.3%,.,11.2µM*,-5.2%,?
c1ccc(C(OC2CCCN(CCc3ccc4c(c3)OCO4)C2)c2ccccc2)cc1 (centres undefined),4.2%,-0.9%,.,.,.
CC(Nc1nc(-c2ccccc2)nc2ccccc12)c1ccccc1 (centres undefined),5.01µM*,-1.2%,-12.4%,-1.3%,.
CC(=O)Oc1c(C)cc(O)c2ccccc12,7.7%,2.0%,14µM*,2.3%,-19.1%
COc1cccc(NC(=S)NNC(=O)C(C)n2nc(C)c([N+](=O)[O-])c2C)c1 (centres undefined),15.1%,8.5%,10µM*,0.3%,-3.6%
Fc1ccc(Nc2nc(-c3ccoc3)nc3ccccc23)cc1,15.8µM*,4.8%,.,.,?
COc1cccc(CNc2ccc3[nH]c(=O)[nH]c3c2)c1OCc1ccccc1F,8.6%,.,28.2µM*,.,.
O=C(CCC(=O)N1CCN(c2ccc(O)cc2)CC1)c1cccs1,-6.1%,0.4%,11.1µM*,.,.
CCc1ccc(O)c(N=Cc2cccc(C)c2O)c1,-6.8%,-8.4%,15.7µM*,2.8%,-22.2%
CCCCc1nc2c(c3c1C[C@H](C)OC3)CN(C(=O)Cc1cccc(OC)c1)CC2,-3.1%[12.8 µM],5.9%[17.4 µM],.,.,-5.6%[9.22 µM]
CCOc1cccc(CNCCO)c1OCc1ccc(Cl)cc1Cl,-13.8%,1.4%,-3.2%,-1.4%,?
COc1ccc2[nH]cc(CCNc3nc(-c4ccc(N(C)C)cc4)nc4ccccc34)c2c1,?,1.6%,.,.,?
COc1cc(C2NC(=O)NC(C)=C2C(=O)OCc2ccc(C)cc2)cc(OC)c1OC (centres undefined),-14.9%,.,6.0%[76.3 µM],.,.
COc1cccc(NC(=S)NNC(=O)c2c([N+](=O)[O-])c(C)nn2C)c1,-1.9%,-1.1%,24.9µM*,0.7%,?
O=S(=O)(Oc1ccc(Cl)cc1)c1ccccc1,4.9%,-0.6%,.,.,.
Cc1ccc(Nc2ncnc3sc(C)c(C)c23)cc1,8.9%,-16.6%,-3.0%,-3.1%,-13.6%
COc1ccc([C@H]2c3cc(OC)c(OC)cc3C[C@@H](C)[C@@H]2C)cc1OC,1.7%,3.1%,.,.,.
COC(=O)C1=C(C(=O)OC)[C@@H]2N(C)c3ccccc3[C@@]23C[C@@H](C(=O)OC)N(S(=O)(=O)c2ccc4c(c2)OCCN4C)C3=N1,9.7%[12.8 µM],5.6%[17.4 µM],.,.,-2.9%[9.22 µM]
CCOC(=O)C1CN(S(=O)(=O)c2ccc(Cl)cc2)c2cc(S(=O)(=O)CC)ccc2O1 (centres undefined),-4.5%,2.6%,16.7%,-4.2%,-0.9%[46 µM]
CC(=O)N1CCN(c2ccc(NCc3ccc(C)cc3)cc2)CC1,-10.0%,-3.4%,19.8µM*,-9.0%,?
CCNc1ccc(S(=O)(=O)N(C)C)cc1NCC(=O)Nc1ccc(F)c(Cl)c1,7.94µM*,0.7%,10.3%,-10.7%,?
COc1ccc(C)cc1NC(=O)C1CCCN(S(=O)(=O)c2ccc3[nH]c(=O)ccc3c2)C1 (centres undefined),?,.,12.1%[76.3 µM],.,.
C=C(C)OC(C)=O,-0.4%,-3.6%,.,.,.
Cc1cc(Nc2c(C)n(C)n(-c3ccccc3)c2=O)n2c(nc3ccccc32)c1C#N,-12.0%,-0.7%,14µM*,-9.3%,5.8%
CCc1c(C)c2ccc(O)c(CN3CCN(c4ccc(OC)cc4)CC3)c2oc1=O,.,.,18.1%[76.3 µM],.,.
C[C@@]12C=Cc3occc3C1CC[C@@]13C[C@@H](CCC12)[C@@](O)(CO)C3 (some centres undefined),-5.9%,-3.8%,.,.,.
C/C(=N\NC(=S)Nc1ccccc1)C1Cc2ccccc2C(=O)O1 (centres undefined),11.1%,2.3%,15.8µM*,.,.
CC(C)C[C@H](NC(=O)CNC(=O)[C@H](C)NC(=O)[C@H](CC(C)C)NC(=O)[C@H](CCCNC(=N)N)NC(=O)[C@H](Cc1cnc[nH]1)NC(=O)[C@@H](NC(=O)[C@@H](N)C(C)C)[C@@H](C)O)C(=O)N[C@@H](CC(C)C)C(=O)N[C@@H](CO)C(=O)N[C@@H](CCCNC(=N)N)C(=O)N[C@@H](CO)C(=O)NCC(=O)NCC(=O)N[C@H](C(=O)N[C@H](C(=O)N[C@@H](CCCCN)C(=O)N[C@@H](CC(N)=O)C(=O)N[C@@H](CC(N)=O)C(=O)N[C@@H](Cc1ccccc1)C(=O)N[C@H](C(=O)N1CCC[C@H]1C(=O)N[C@H](C(=O)N[C@@H](CC(N)=O)C(=O)N[C@H](C(=O)NCC(=O)N[C@@H](CO)C(=O)N[C@@H](CCCCN)C(=O)N[C@@H](C)C(=O)N[C@@H](Cc1ccccc1)C(N)=O)C(C)C)[C@@H](C)O)C(C)C)C(C)C)C(C)C,-2.4%,0.1%,.,.,.
COC(=O)Nc1ccc(S(=O)(=O)Nc2ccc(O)cc2)cc1,-2.6%,-0.5%,31.6µM*,-0.6%,?
